# High-throughput results (PubChem BioAssay)
# EPAC2 antagonist: qHTS for Antagonist of cAMP-regulated guanine nucleotide exchange factor 2 (EPAC2): primary screen; Rap guanine nucleotide exchange factor 4 (Homo sapiens), Q8WZA2; EPAC2 GEF exchange of Rap1B-BODIPY-GDP, fluorescence; Potency, µM (series often up to 114 µM), without a hit: at the highest dose activity, negative = inhibition, most hits filed as inhibitors; hit rate 0.18% among 360,000; further: potency means the concentration at half of the fitted maximal effect; on the % scale 0 is the no-effect control and ±100 the full control effect; nearly all actives have a fitted effect of over 45% in size
# Target sequence (Q8WZA2 whole entry, looked up): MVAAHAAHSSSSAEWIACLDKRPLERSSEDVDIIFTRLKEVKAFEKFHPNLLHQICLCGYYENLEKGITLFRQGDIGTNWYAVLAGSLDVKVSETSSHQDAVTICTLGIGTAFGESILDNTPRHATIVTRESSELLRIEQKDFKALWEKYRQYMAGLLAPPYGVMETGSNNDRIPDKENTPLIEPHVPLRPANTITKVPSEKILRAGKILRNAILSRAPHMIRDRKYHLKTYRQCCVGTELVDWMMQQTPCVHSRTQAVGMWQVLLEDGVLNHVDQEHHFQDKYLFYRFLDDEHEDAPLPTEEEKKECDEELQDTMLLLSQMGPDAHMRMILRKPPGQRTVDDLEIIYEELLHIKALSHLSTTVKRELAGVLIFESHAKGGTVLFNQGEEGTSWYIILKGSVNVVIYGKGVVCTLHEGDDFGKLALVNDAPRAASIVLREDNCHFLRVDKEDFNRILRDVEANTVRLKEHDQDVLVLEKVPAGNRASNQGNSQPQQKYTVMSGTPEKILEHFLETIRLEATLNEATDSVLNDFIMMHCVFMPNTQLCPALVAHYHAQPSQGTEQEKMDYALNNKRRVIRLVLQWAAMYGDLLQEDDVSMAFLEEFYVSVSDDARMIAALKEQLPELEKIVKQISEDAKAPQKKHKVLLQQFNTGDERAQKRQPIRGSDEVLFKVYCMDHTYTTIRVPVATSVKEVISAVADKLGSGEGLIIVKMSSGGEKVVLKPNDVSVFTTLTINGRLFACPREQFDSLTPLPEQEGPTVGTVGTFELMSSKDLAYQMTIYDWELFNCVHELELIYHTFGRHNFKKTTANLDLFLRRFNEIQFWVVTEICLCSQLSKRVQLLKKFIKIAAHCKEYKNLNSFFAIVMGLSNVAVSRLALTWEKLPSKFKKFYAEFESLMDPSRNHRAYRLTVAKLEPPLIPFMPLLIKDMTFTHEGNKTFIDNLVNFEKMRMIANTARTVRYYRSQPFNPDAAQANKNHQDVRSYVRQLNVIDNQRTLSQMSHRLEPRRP
# TRPML1 inh: qHTS for Inhibitors of the Human Mucolipin Transient Receptor Potential 1 (TRPML1); hit rate 0.02% among 390,000; Mucolipin-1 (Homo sapiens), Q9GZU1; TRPML1-inducible cells, Ca2+ dye fluorescence, FDSS; stronger effect = lower value; inhibition of EC80 agonist-evoked calcium signal; activity change, negative = inhibition, % (concentration not given with the values); in the data active means activity change below about -50%; inconclusive means between about -30% and that limit;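 further: stimulus is agonist 54-4 at its EC80 concentration; on the % scale 0 is the no-effect control and ±100 the full control effect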
#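 Calcium fluorescence in TRPML1-DL cells induced overnight with Tet: a 110 s read after compound pin addition, then a 110 s antagonist read after challenge with 54-4 at 4 uM final (EC80).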
# TRPML1 ag: qHTS for Agonists of the Human Mucolipin Transient Receptor Potential 1 (TRPML1); Mucolipin-1 (Homo sapiens), Q9GZU1; TRPML1-expressing cells, Ca2+ dye fluorescence, FDSS; activation, % (no concentration beside the values); hit rate 0.12% among 410,000; in the data active means activation above about 50%; inconclusive means mostly about 30% to 49%; further: 0% is about no effect
#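 Agonist activity was taken from a 110 s kinetic Ca2+ dye read on the FDSS after pinning compounds onto TRPML1-DL cells. The cells were seeded at 1,500/well with Tet inducer, incubated about 16 h, then dye-loaded at room temperature.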
# EPAC2 agonist: qHTS for Agonist of cAMP-regulated guanine nucleotide exchange factor 4 (EPAC2): primary screen; Rap guanine nucleotide exchange factor 4 (Homo sapiens), Q8WZA2; EPAC2 activation, biochemical qHTS; response scale: 100% = 6.5 mM cAMP response; Potency, µM (highest dose often 154 µM), for inactives: top-dose activation, most hits filed as activators; hit rate 0.079% among 360,000; AID 720711, 2013; further: potency means the concentration at half of the fitted maximal effect; nearly all actives have a fitted effect of over 50% in size
#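 Nucleotide exchange monitored as fluorescence drop when BODIPY-GDP leaves Rap1B. Reaction: 100 nM EPAC2, 250 nM RAP1B-BODIPY-GDP, 50 uM GDP, room temperature, kinetic read over 30 min. Activity expressed relative to 6.5 mM cAMP.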
# EPAC1 antag: qHTS for Antagonist of cAMP-regulated guanine nucleotide exchange factor 3 (EPAC1): primary screen. Rap guanine nucleotide exchange factor 3 (Homo sapiens), O95398. EPAC1 GEF assay, Rap1b-BODIPY-GDP exchange fluorescence. Potency, µM (doses to about 115 µM), for inactives: at the top dose activity change, negative = inhibition, usual class: inhibitors. hit rate 0.14% among 360,000. AID 720709, 2013;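 further: potency means the concentration at half of the fitted maximal effect; plate controls were vehicle for no effect and positive control for full effect; nearly all actives have a fitted effect of over 50% in size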
# EPAC1 agonist: qHTS for Agonist of cAMP-regulated guanine nucleotide exchange factor 3 (EPAC1): primary screen; Potency, µM (titrated, usually from 154 µM), inactives show top-dose activation, most hits filed as activators; EPAC1 agonist qHTS, biochemical assay; response scale: 100% = response to 6.5 mM cAMP; hit rate 0.073% among 360,000; Rap guanine nucleotide exchange factor 3 (Homo sapiens), O95398; further: potency means the concentration at half of the fitted maximal effect; nearly all actives have a fitted effect of over 60% in size
#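 Compounds were pinned as a concentration titration into mixtures of EPAC1 (100 nM), BODIPY-GDP-loaded Rap1B (250 nM) and GDP (50 uM). After 5 min at room temperature, fluorescence was followed for 30 min; activity was scaled to 6.5 mM cAMP.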
# The depositor's hits bear a star; i = inactive; ? = inconclusive; / = not tested or not shown. This is a sample that favours compounds with a hit; in the whole collection about 0.4% have one here. Unless noted, the call rests on the fitted dose curve; in most records, active means well fitted curve in the direction sought with a large enough effect; inconclusive means small, poorly fitted or top-dose-only effect, or another doubt; inactive means no such curve, though single readings can be large; an effect the other way counts as inactive or inconclusive.
SMILES,EPAC2 antagonist,TRPML1 inh,TRPML1 ag,EPAC2 agonist,EPAC1 antag,EPAC1 agonist
O=C(CSc1nnc(-c2ccccc2)n1Cc1ccco1)Nc1ccc2c(c1)OCCO2,-11.9%,-9.5,1.8,9.8%,-6.0%,13.2%
COc1ccc(Cl)cc1Nc1ncnc2c1c(-c1ccccc1)cn2-c1ccccc1,/,-0.1,0.0,/,/,/
O=C1CCN2C=Nc3cccc4ccc1c2c34,284.2%,-4.7,?,89.1µM*,297.3%,63.1µM*
CN(CC(=O)Nc1ccccc1Sc1ccccc1)C1CCCCC1,50.1µM*,?,60.2*,25.0%,?,0.2%
CCNc1nc(N2CCCN(C)CC2)nc2cc(OC)c(OC)cc12,/,/,-0.3,/,/,/
Cc1ccc(S(=O)(=O)N2C(c3ccc(Cl)c(Cl)c3)CC=C(C(=O)O)C2c2ccc(Cl)cc2)cc1 (configuration not stated),63.1µM*,/,/,-7.0%,-10.4%,12.5%
Cc1cc(C(=O)Nc2ccon2)c(C)o1,8.4%,3.9,-0.2,2.8%,50.1µM*,-7.5%
COCCCNC(=O)c1c[nH]c2ccc(S(=O)(=O)N3CCC(C)CC3)cc2c1=O,-0.4%,8.2,1.2,8.5%,15.2%,-7.5%
O=C(/C=C/c1ccccc1)c1c[nH]c2ccccc12,3.8%,24.1,1.5,4.7%,-16.9%,4.6%
COc1ccccc1NS(=O)(=O)c1ccc(N/N=C/c2ccccc2OCC(=O)O)c([N+](=O)[O-])c1,-11.4%,56.1,1.8,10.7%,?,2.7%
CC(=O)Nc1ccc(Nc2nc3ccccc3nc2NS(=O)(=O)c2ccc(Cl)c([N+](=O)[O-])c2)cc1,79.4µM*,-5.1,0.1,-10.1%,?,-17.1%
CN(C)S(=O)(=O)c1ccc(N2CCCC2)c(C(=O)NCc2ccc(Cl)cc2)c1,-4.7%,-0.7,74.6*,8.2%,-4.4%,4.0%
CC[N+]1(CC(=O)c2ccc(Br)cc2)CCCCC1,/,/,0.0,/,/,/
Oc1ccc(N=Nc2c(O)ccc3ccccc23)cc1,-4.7%,-2.4,0.2,11.0%,-4.6%,16.6%
Cc1cc(SCC(=O)c2ccc3c(c2)OCO3)nc2ccccc12,-3.5%,41.2,2.4,19.9%,-0.5%,18.8%
CCCCCCN1C=CC(=C/C=C(\C#N)C(=O)OCC)C=C1,48.0%,-12.1,59.5*,21.9%,-5.5%,8.4%
COc1ccccc1/C=C1\SC(=S)N(CCC(=O)Nc2ccc(C(=O)O)c(O)c2)C1=O,-10.0%,-10.8,2.3,6.7%,50.1µM*,3.7%
CCc1ccc([C@@H]2CC=C(C(=O)O)[C@H](c3ccccc3)N2S(=O)(=O)c2ccc(C)cc2)cc1,-17.1%,21.8,0.9,4.0%,-8.1%,-20.4%
Cc1ccc(S(=O)(=O)N2[C@@H](c3ccc(Br)cc3)C(C(=O)O)=CC[C@H]2c2ccc(C(C)C)cc2)cc1,?,13.7,-0.6,4.6%,56.2µM*,3.2%
C1=Nc2ccccc2/C1=C/c1ccccc1,/,/,0.0,/,/,/
CC(C)Cc1nn2c(=O)cc(COC(=O)c3ccccc3NC(=O)c3ccccc3)nc2s1,/,-55.6*,-0.1,/,/,/
COc1cccc(OC)c1-c1nn2c(-c3cc(-c4ccccc4)n[nH]3)nnc2s1,11.2µM*,-10.2,-0.6,?,39.8µM*,?
C[n+]1cccc(Br)c1,/,/,-0.6,/,/,/
CN1CCN(C2=C(Cl)C(=O)c3ccccc3C2=O)CC1,?,14.3,0.3,26.5%,28.2µM*,5.0%
COc1ccc(CCn2c(=S)[nH]c(=O)c3cccnc32)cc1OC,/,/,-1.1,/,/,/
SMILES,EPAC2 antagonist,TRPML1 inh,TRPML1 ag,EPAC2 agonist,EPAC1 antag,EPAC1 agonist
Cc1sc(NC(=O)C2CCCCC2)c(C#N)c1-c1ccccc1,5.6%,-14.5,83.2*,1.4%,-6.8%,-0.4%
Cc1cc(C)nc(NS(=O)(=O)c2ccc(NC(=O)CN3C(=O)S/C(=C\c4ccccc4)C3=O)cc2)n1,-11.1%,5.2,-0.4,5.8%,79.4µM*,5.5%
COc1cc2c(NC3CCN(C)CC3)nc(N3CCCCC3)nc2cc1OCCCN(C)C,/,/,-0.2,/,/,/
COc1cc2c(NC3CCN(C)CC3)nc(N3CCCCC3)nc2cc1OCCOCCN(C)C,/,/,-0.4,/,/,/
COc1ccc(N=Cc2sc(O)c3ccccc23)cc1,35.7%,-29.3,84.4*,17.4%,-29.2%,?
Cc1cccc(NC(=O)Cn2c(O)c(N=NC(=O)c3ccccc3O)c3ccccc32)c1,2.5%,10.4,-0.6,-2.7%,56.2µM*,-28.1%
Cc1nc(N)sc1-c1csc(Nc2ncccn2)n1,70.8µM*,-3.7,0.4,?,-7.8%,3.1%
O=c1c(-c2c(O)cc(O)c3c(=O)cc(-c4ccc(O)cc4)oc23)c(-c2ccc(O)cc2)oc2cc(O)cc(O)c12,4.8%,/,/,14.1%,56.2µM*,-15.6%
CS(=O)(=O)c1ccc(C(=O)OCc2nnc(-c3ccccc3)o2)cc1[N+](=O)[O-],-15.3%,20.3,1.1,12.7%,89.1µM*,1.9%
COc1ccccc1Nc1nc(-c2sc(N)nc2C)cs1,2.4%,-5.7,-0.5,-4.5%,7.7%,-3.8%
CCOC(=O)N(C)c1c(CC)nc2c(OCc3ccc(C(F)(F)F)cc3)cccn12,35.5µM*,/,-1.3,-3.8%,?,-14.3%
CCCCC(=O)N(C)c1c(CC)nc2c(OCc3ccc(C(F)(F)F)cc3)cccn12,20µM*,/,0.5,-0.2%,-22.6%,-14.5%
CC(C)(C)c1c(Cl)c(O)c(-c2ccccc2)c(=O)n1-c1ccccc1,-5.6%,-16.7,0.9,0.1%,79.4µM*,-3.7%
Cc1ccc(O)c(NC(=S)NC(=O)Cc2ccc(Cl)cc2)c1,14.3%,0.7,74.6*,6.5%,1.0%,-6.6%
CC(=O)Nc1ccc(/C=N/N2C(=O)NC(C)(c3ccc(OC(F)F)cc3)C2=O)cc1 (configuration not stated),3.9%,-3.0,50.0*,5.3%,-3.2%,11.9%
O=C(Cc1ccc(F)cc1)NO,/,/,-0.5,/,/,/
CCN(Cc1cccc(S(=O)(=O)O)c1)c1ccc(C(=C2C=CC(=[N+](CC)Cc3cccc(S(=O)(=O)O)c3)C=C2)c2ccc(O)cc2S(=O)(=O)O)cc1,/,/,-1.0,/,/,/
CN(C)c1ccc(/C=C2\CCc3ccccc32)cc1,/,/,-0.7,/,/,/
CCc1nc2c(OCc3ccc(C(F)(F)F)cc3)cccn2c1N(C)C(=O)c1ccc(OC)cc1,17.8µM*,/,-0.4,1.0%,-19.9%,-3.6%
